Source: the supplement of paper PMC7801607

Tests used:
CHO = test: % viability of CHO cells (MTT); higher = less toxic; conditions: 48 h
How it was run: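 CHO cells were seeded at 10^6 cells/well in 200 µL and left overnight to attach. The medium was then replaced with fresh medium containing compound at 2 or 20 µM for 48 h. Survival was read colorimetrically with the tetrazolium (MTT) assay. Percent viability was expressed relative to untreated cells.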

HepG2-A16-CD81 = test: % inhibition of HepG2 viability (CellTiter-Glo); higher = more toxic; conditions: 5 µM
[1] = tested on: Plasmodium falciparum NF54 stage IV/V gametocytes; test: % inhibition of gametocyte viability (PrestoBlue); higher = more inhibition; conditions: 48 h
How it was run: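 Stage IV/V NF54 gametocytes (2% gametocytaemia, 5% haematocrit, 100 µL/well) were exposed to compound at 1 or 5 µM. Incubation was 48 h at 37 °C, stationary and hypoxic, followed by 10 µL PrestoBlue for 2 h. Fluorescence at 612 nm was read on 70 µL of transferred supernatant. Percent inhibition of gametocyte viability was normalised to DMSO and kill controls from a single run.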

[2] = tested on: Plasmodium falciparum NF54 asexual blood stage; test: % inhibition of asexual blood stage proliferation (pLDH); higher = more inhibition; conditions: 72 h
How it was run: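 Plasmodium falciparum NF54 ring-stage cultures (1% haematocrit, 2% parasitaemia) were exposed to compound at 2 or 20 µM in 96-well plates. Incubation was 72 h at 37 °C under 4% CO2, 3% O2 and 93% N2. Survival was read colorimetrically at 620 nm with the parasite lactate dehydrogenase assay. Percent inhibition of asexual proliferation was normalised to DMSO and kill controls, and the screen was run on two separate occasions.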

[3] = tested on: Plasmodium falciparum NF54 stage IV/V gametocytes; test: % inhibition of gametocyte viability (ATP bioluminescence); higher = more inhibition; conditions: 24 h
How it was run: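 In 96-well plates, compound at 1 or 5 µM was added to 30,000 density-gradient-enriched stage IV/V NF54 gametocytes per well and incubated for 24 h at 37 °C. ATP readout used the Promega BacTiter Glo bioluminescence system. Percent inhibition of gametocyte viability comes from a single run, normalised to control wells.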

[4] = tested on: Plasmodium falciparum NF54 stage IV/V gametocytes; test: % inhibition of gametocyte viability (luciferase reporter); higher = more inhibition; conditions: 48 h
How it was run: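 Compound at 1 or 5 µM was added to stage IV/V NF54-Pfs16-GFP-Luc gametocytes (2% gametocytaemia, 2% haematocrit) and incubated stationary and hypoxic at 37 °C for 48 h. A GloMax-Multi+ reader measured luminescence over 10 s integration on 30 µL lysate plus 30 µL Promega luciferin substrate. Percent inhibition values were normalised to controls within a single run.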

[5] = tested on: Plasmodium berghei ANKA liver stage in HepG2-A16-CD81; test: % inhibition of liver stage parasite viability (luciferase); higher = more inhibition; conditions: 5 µM; 48 h
Description: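 Single-concentration screen of the MMV Pandemic Response Box. P. falciparum NF54 asexual blood stages: pLDH assay, 72 h at 37 °C, 2 and 20 µM, n=2. Stage IV/V gametocytes (NF54): luciferase reporter (NF54-Pfs16-GFP-Luc, 48 h), ATP bioluminescence (24 h) and PrestoBlue (48 h) at 1 and 5 µM, n=1. P. berghei liver stage (luciferase in HepG2-A16-CD81, 48 h post infection) at 5 µM, n=4. All normalised to DMSO and kill controls as % inhibition.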
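Throughout, for % inhibition of HepG2 viability (CellTiter-Glo): HepG2-A16-CD81 hepatoma cells plated as in the liver-stage assay but without sporozoites, with DMSO wells as negative and 25 µM puromycin as positive control.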

| Compound | % viability of CHO cells (CHO; 2 µM) | % viability of CHO cells (CHO; 20 µM) | % inhibition of HepG2 viability (HepG2-A16-CD81) | % inhibition of gametocyte viability ([1]; 1 µM) | % inhibition of gametocyte viability ([1]; 5 µM) | % inhibition of asexual blood stage proliferation ([2]; 2 µM) | % inhibition of asexual blood stage proliferation ([2]; 20 µM) | % inhibition of gametocyte viability ([3]; 1 µM) | % inhibition of gametocyte viability ([3]; 5 µM) | % inhibition of gametocyte viability ([4]; 1 µM) | % inhibition of gametocyte viability ([4]; 5 µM) | % inhibition of liver stage parasite viability [5] |
| --- | --- | --- | --- | --- | --- | --- | --- | --- | --- | --- | --- | --- |
| C[C@H](NC(CC(=O)c1ccccc1C(F)(F)F)C(=O)O)c1ccccc1 (some centres not stated) | 119% | 58.9% | 0.323% | 20.3% | 77.3% | 34.4% | 108% | 11.3% | 35.8% | < 0% | 56.4% | 36.5% |
| O=C(O)C[C@H]1CC[C@H](c2ccc(-c3ccc(Nc4ccc(C(F)(F)F)nc4)cn3)cc2)CC1 | 115% | 77.1% | 4.22% | 24.3% | 3.88% | 24.2% | 39.5% | 7.64% | 6.34% | < 0% | < 0% | 39.5% |
| COC1CC2CCC(C)C(O)(O2)C(=O)C(=O)N2CCCCC2C(=O)OC(C(C)CC2CCC(OCCO)C(OC)C2)CC(=O)C(C)/C=C(\C)C(O)C(OC)C(=O)C(C)CC(C)/C=C/C=C/C=C/1C (configuration not stated) | 92.8% | 106% | 1.51% | < 0% | 4.18% | 26.6% | 90.3% | 2.16% | 37.2% | 15% | 4.08% | 0.0625% |
| CCOCc1nc2c(N)nc3ccccc3c2n1CC(C)(C)O | 84% | 69.2% | 8.2% | 8.02% | 14.8% | 58% | 77% | < 0% | < 0% | 2.74% | 5.55% | 18.3% |
| N=C(N)NCCCCC(=O)Nc1cc(C(F)(F)F)cc(NC(=O)c2cc(C(=O)Nc3cc(C(F)(F)F)cc(NC(=O)CCCCNC(=N)N)c3O[C@@H]3CCNC3)ncn2)c1O[C@@H]1CCNC1 | 120% | 43% | 15% | < 0% | < 0% | 76.8% | 114% | 9.98% | 39.3% | 19.3% | 78.2% | 35.9% |
| COc1c(NC(=O)[C@H]2CC[C@@H](COc3ccc([N+](=O)[O-])cc3)CC2)c(F)cc2c(=O)c(C(=O)O)cn(C3CC3)c12 | 104% | 102% | -1.96% | < 0% | 23% | 8.56% | 70% | 0.404% | < 0% | < 0% | 9% | 46.8% |
| COc1ccc(C[C@@H](C)[C@@H](C)Cc2ccc(OC)c(OC)c2)cc1OC | 81.9% | 77.7% | 5.15% | 10.5% | 23.6% | 13.7% | 63% | < 0% | < 0% | < 0% | < 0% | 4.88% |
| COc1ccc(C)cc1NC(=O)c1ccc(S(=O)(=O)N2CCCCC2)cc1 | 128% | 156% | 6.14% | 0.335% | 3.85% | 1.42% | 32.8% | < 0% | < 0% | < 0% | < 0% | 30% |
| CC(C)Oc1ccc(-c2nc(-c3cccc4c3CC[C@@H]4NCCO)no2)cc1C#N | 113% | 117% | -1.14% | 16.7% | 7.83% | 78.4% | 87.9% | 14.3% | 84.7% | < 0% | < 0% | 21.6% |
| CC(C)(C)c1ccc(OCCn2nc(C(=O)O)c3ccccc3c2=O)cc1 | 100% | 104% | 1.37% | < 0% | < 0% | 4.78% | 19.9% | < 0% | < 0% | < 0% | < 0% | 3.4% |
| O=C(O)c1ccc(-c2ccc(O[C@H]3O[C@H](CO)[C@@H](O)[C@H](O)[C@@H]3O)cc2)cc1 | 94% | 102% | -2.59% | < 0% | 3.77% | 0.633% | 16.6% | < 0% | < 0% | < 0% | 12.4% | 29.4% |
| COc1ccc(NC(=O)c2cc3ccccn3n2)cc1 | 112% | 57% | -0.446% | < 0% | 10.6% | 20.3% | 87.1% | < 0% | < 0% | < 0% | < 0% | -110% |
| CCCCN1C[C@H](O)[C@@H](O)[C@H](O)[C@H]1CO | 104% | 108% | -0.43% | < 0% | 1.8% | 18.5% | 43.4% | 3.94% | < 0% | < 0% | < 0% | 10.9% |
| NC(=O)C(c1ccccc1)(c1ccccc1)[C@H]1CCCN(CCc2ccc3c(c2)CCO3)C1 | 91.2% | -0.304% | 1.31% | 33.7% | 14% | -5.36% | 68.4% | < 0% | < 0% | 12% | < 0% | 48.5% |
| Cc1cc(NS(=O)(=O)c2ccc(-c3ccc(F)cc3F)cc2)no1 | 95.4% | 116% | 1.14% | 2.55% | 66.2% | -0.00494% | -3.92% | 0.517% | < 0% | < 0% | < 0% | 43.5% |
| CC(=O)Nc1cc(NS(=O)(=O)c2ccc(Cl)cc2)cc2c(Cl)n[nH]c12 | 108% | 81.2% | 2.74% | 21.4% | 50% | 20.6% | 75% | 6.24% | 3.03% | < 0% | < 0% | 11.8% |
